Data reported in PubChem BioAssay (NCI).
The panel holds about 83,000 compounds, 20% with a hit somewhere; the sample as a whole holds those more often.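 In brief: 96-well plates, 48 h treatment, single concentration, percent growth endpoint.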 Calls of active or inactive are those of the source.

What follows are molecules tested on HOP-62 NSCLC (assay: NCI-60 one-dose screen, 48 h (100 = growth as untreated, 0 = no growth, -100 = all killed)). Details: 10 µM unless noted.
Experimental: Growth inhibition of the HOP-62 human Non-Small Cell Lung tumor cell line is measured as a screen for anti-cancer activity. Cells are grown in 96 well plates and exposed to the test compound for 48 hours. Compounds are tested at a single concentration, which is 10^-5 M for most compounds. The reported endpoint is percent growth (GI% or GIPRCNT), where numbers from 0 - 100% represent growth inhibition, and numbers from -100% - 0 represent cell death. For example, a value of 40 represents 60% growth inhibition. A value of 0 means no net growth occurred over the course of the experiment. A value of -40 indicates 40% of cells at the beginning of the experiment died by the end of the experiment. A value of -100 means all cells are dead at the end of the experiment.
NCI-60 Human Tumor Cell Lines Screen was performed using the standard one-dose NCI protocol, which is described in more detail at https://dtp.cancer.gov/discovery_development/nci-60/default.htm.
Compounds with GIPRCNT values below 10 were considered active. Activity score was based on GIPRCNT using the following formula: […]
Score is 0 for GIPRCNT values of 100 or above, 50 for GIPRCNT values of 0, and 100 for GIPRCNT values of -100.
With `COC(=O)C1CN(S(=O)(=O)/N=C2\NC(=O)NC2=C(Cl)Cl)C1` the growth was 109% (inactive).
In the case of `CN(C)CCCNc1c2ccc(Cl)cc2nc2c1oc1ccccc12`, the growth is reported as 46.9% (inactive).
With `COc1cc(/C=C/C(=O)c2cc(OC)c(OC)c(OC)c2)ccc1OCc1ccccc1` the growth was 40.8% (inactive).
In the case of `N[C@@H](Cc1cn(-c2ccnc3ccccc23)nn1)C(=O)O`, the growth is reported as 95.1% (inactive).
In the case of `Fc1ccc(-c2cc3nc(C(Cl)Cl)nc(-c4ccccc4)n3n2)cc1`, the growth is reported as -36.9% (active).
In the case of `c1ccc2c(NCCCN3CCOCC3)c3oc4ccccc4c3nc2c1`, the growth is reported as -13.4% (active).
For `CCC/C=C/C=C/C(=O)N[C@@H](Cc1cc(F)cc(F)c1)C(=O)N[C@@H]1C(=O)N2CCC[C@H]2C(=O)N2CCCC[C@H]2C(=O)N[C@@H](C)C(=O)N2C[C@H](C)C[C@H]2C(=O)O[C@H]1C`, the growth was 31.6% (inactive).
With `COc1ccc(-c2nc3ccc(-c4nnc(SCC(=O)Nc5ccc(C(C)=O)cc5)o4)cc3[nH]2)cc1` the growth was 113% (inactive).
`N#Cc1nc(-c2ccccc2)oc1S(N)(=O)=O` was tested, and the growth was 111% (inactive).
In the case of `CC(C)(C)Nc1nc2c(OCCc3ccccc3)cccn2c1-c1ccccc1Cl`, the growth is reported as -22.1% (active).
In the case of `O=C(c1ccc(Cl)cc1)C1[C@H](c2ccc(Cl)cc2)[C@@H](c2ccccc2)NC12C(=O)Nc1ccc(Br)cc12` (stereo not given in full), the growth is reported as 58.6% (inactive).
In the case of `C#C[C@]1(O)CC[C@H]2[C@@H]3CC=C4c5sc(Nc6ccc(Cl)cn6)nc5CC[C@]4(C)[C@H]3CC[C@@]21C`, the growth is reported as 34.8% (inactive).
In the case of `[Cl][Ru].c1ccc(-c2cc(-c3ccccn3)nc(-c3ccccn3)c2)cc1.c1ccc(-c2ccnc3c2ccc2c(-c4ccccc4)ccnc23)cc1`, the growth is reported as 25.1% (inactive).
In the case of `Fc1ccc(-c2nc(C(Cl)Cl)nc3cc(-c4ccccc4)nn23)cc1`, the growth is reported as -19.5% (active).
For `Cn1cc(-c2cc(N)n3nc(-c4cn(C)c5ccc(Br)cc45)cc3n2)c2cc(Br)ccc21`, the growth was 94.8% (inactive).
In the case of `COc1cc(/C=C/C(=O)c2ccc(F)cc2)ccc1Oc1nc(NCCO)nc(N2CCOCC2)n1`, the growth is reported as 102% (inactive).
`COc1cc(/C=C/C(=O)c2cc(OC)c(OC)c(OC)c2)ccc1OCc1ccc(F)cc1` was tested, and the growth was 36.2% (inactive).
In the case of `CCN1C(=S)N(c2ccccc2)C2NC(=O)N(/N=C/C=C/c3ccccc3OC)C21` (stereo not given), the growth is reported as 80.6% (inactive).
In the case of `Cc1cc(=O)oc2cc(OCCCOc3ccc(/C=C/C(=O)Nc4ccc(Cl)cc4)cc3)ccc12`, the growth is reported as 90.2% (inactive).
In the case of `CCOC(=O)c1c(Nc2ccccc2)nn2c(N)c(C#N)c(-c3ccccc3)nc12`, the growth is reported as 97.7% (inactive).
With `C[C@@H](Nc1c(C#N)cnc2ccc(-c3cnc(N)nc3)cc12)c1ccccc1` the growth was 31.1% (inactive).
`C#Cc1nc(C2=C(C)C(OC(=O)CCC(=O)O)CC2)cs1` (stereo not given) was tested, and the growth was 111% (inactive).
For `Cc1cccc(/C=C/c2nn3c(-c4ccco4)nnc3s2)c1`, the growth was 100% (inactive).
With `CCOC(=O)c1sc(N)c(C(=O)OCC)c1C` the growth was 52.6% (inactive).
For `O=C(Nc1nc2ccc(O)cc2s1)c1cccc(C(F)(F)F)c1`, the growth was 88.6% (inactive).
`O=C1Nc2ccc(Cl)cc2/C1=C/c1ccc(OCC(=O)c2ccc(Br)cc2)cc1` was tested, and the growth was 68.4% (inactive).
For `COc1ccc(/C=N/NC(=O)c2[nH]c3ccc(Br)cc3c2-c2ccccc2)o1`, the growth was 47.6% (inactive).
For `CCOC(=O)c1sc(NCC(=O)Nc2cccc([N+](=O)[O-])c2)c(C(=O)OCC)c1C`, the growth was -12.9% (active).
With `CCN1C(=S)N(CC)C2C1N=C(SC)N2/N=C/C=C/c1ccccc1[N+](=O)[O-]` (stereo not given) the growth was 99.7% (inactive).
`O=[N+]([O-])c1ccc(O)c2ncccc12` was tested, and the growth was 19.1% (inactive).
With `CN(C)S(=O)(=O)c1oc(-c2ccccc2)nc1C#N` the growth was 99.6% (inactive).
With `Nc1cc(-c2c[nH]c3ccc(Cl)cc23)nc2cc(-c3c[nH]c4ccc(Cl)cc34)nn12` the growth was 85.7% (inactive).
With `CCCCCCNC(=O)Oc1ccc(/C(=C(/C)c2ccccc2)c2ccc(OCCN3CCCCCC3)cc2)cc1` the growth was 78.6% (inactive).
`Clc1ccc2c(NCCCN3CCOCC3)c3oc4ccccc4c3nc2c1` was tested, and the growth was 66.5% (inactive).
With `O=C(NNc1nc2cc(F)ccc2n2c(CN3CC4(COC4)C3)ccc12)c1cnccn1` the growth was 23% (inactive).
In the case of `COc1ccc(C(=O)/C=C/c2ccc(OCc3ccc(Cl)cc3)c(OC)c2)cc1OC`, the growth is reported as 103% (inactive).
`CNC(=O)c1cc(-c2ccc(NC(=O)Nc3ccc(N4CCN(C)CC4)c(C(F)(F)F)c3)cc2)nc2cccnc12` was tested, and the growth was -78.3% (active).
In the case of `Clc1ccc2oc3c(NCCCn4ccnc4)c4ccccc4nc3c2c1`, the growth is reported as 66.2% (inactive).
`O=C1Nc2ccccc2Oc2ccc(S(=O)(=O)CC3CO3)cc21` (stereo not given) was tested, and the growth was 101% (inactive).
With `[Cl][Ru].c1ccc(-c2cccc(-c3ccccn3)n2)nc1.c1ccc(-c2ccnc3c2ccc2c(-c4ccccc4)ccnc23)cc1` the growth was 78.7% (inactive).
